Experimental findings from PubChem BioAssay (NCI) are described below.

Common to all, as to assay: NCI-60 one-dose screen, 48 h (100 = growth as untreated, 0 = no growth, -100 = all killed)
Conditions in all cases: 10 µM

Assay [1] concerns NCI-H23 lung.
Assay [2] deals with NCI-H226 lung.
In assay [3] the test system is HOP-62 NSCLC.
The test system of assay [4] is NCI-H460 lung.
The subject of assay [5] is HOP-92 NSCLC.
Assay [6] relates to NCI-H522 lung.
Assay [7] deals with A549/ATCC NSCLC.
Assay [8] concerns 786-0 renal.
Assay [9] concerns COLO 205 colon.

About 83,000 compounds went through this panel and 20% of them were active in at least one assay; those are over-represented in the sample as a whole.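 A percent growth of 40 corresponds to 60% growth inhibition; 0 means no net growth; -100 means all cells died. Active threshold: below 10.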 A number with no mark means an inactive call. Active and inactive are the calls of the source.

In the case of `CCOC(=O)c1cc(C(=O)c2ccc(OC)c(OC)c2)n2ccncc12`, the growth was 97.4% in assay [1]; 101% in assay [2]; 106% in assay [3]; 106% in [4]; 94.9% in assay [5]; 74% in assay [6]. Moreover, the growth in assay [7] was 99.3%; in assay [8], 106%; in [9], 115%.
With `COc1cc2ncnc(NC3CCC(O)CC3)c2cc1OC` (centres undefined), the growth was 91.2% in [1]; 92.7% in assay [2]; 99.2% in assay [3]; 102% in assay [4]; 89.7% in [5]; 81.6% in assay [6]. Also, the growth is 85.9% in assay [7], 85.5% in assay [8] and 102% in assay [9].
Consider `O=C(Cn1cc(CO)nn1)Nc1nc2ccccc2s1`, for which the growth in [1] is 101%; in assay [2] it was 103%; in assay [3], 101%; in assay [4] it was 106%; in assay [5], 106%; in [6] it was 93.7%. In addition, the growth was 97.2% in assay [7], 103% in assay [8] and 111% in assay [9].
As for `COc1ccc(-c2cc(-c3ccc(OC)c(OC)c3)nc(SCCCC(=O)NO)n2)cc1`, the growth in assay [1] was -26.8% (active); in assay [2] it was -15.3% (active); in assay [3], -13.3% (active); in [4], -4.97% (active); in assay [5] it was -28.6% (active); in [6], 2.7% (active). Besides, the growth in assay [7] was -0.0794% (active); in assay [8] it was -20.8% (active); in [9], -12.4% (active).
Consider `CCOC(=O)c1cc(C(=O)c2cc(OC)c(OC)c(OC)c2)n2nc(C)ccc12`, for which the growth in assay [1] was 39.2%; in assay [2] it was 79.5%; in assay [3], 51.2%; in assay [4], 9.56% (active); in [5], 50.1%; in assay [6], 3.82% (active). Further, the growth in [7] was 26.8%; in [8], 54.4%; in [9] it was -39.4% (active).
For the compound `COc1cc(-c2nn(-c3cccc(NC(=O)CCN4CCN(c5ccccc5)CC4)c3)cc2-c2ccncc2)ccc1Cl`, the growth in assay [1] was 24.5%; in [2], 47.6%; in [3], 34.2%; in assay [4] it was 6.87% (active); in assay [5], 4.23% (active); in [6], 10.1%. Besides, the growth in assay [7] is 15.9%; in [8], 2.45% (active); in assay [9], -36.9% (active).
